This is an account of results in PubChem BioAssay (NCI).

This is part of a sample that, as a whole, favours compounds with a hit. Of some 83,000 tested, about 20% had one in any assay.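 Treatment: one concentration, 48 hours, 96-well format. Scoring: percent growth, with anything below 10 considered active.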 Unmarked numbers belong to inactive results. Calls of active or inactive are those of the source.

Test systems include HCT-15 colon; HT29 colon; SNB-75 CNS; SNB-19 CNS; U251 CNS; PC-3 prostate; SK-MEL-5 melanoma; UACC-62 melanoma; LOX IMVI melanoma; SK-MEL-28 melanoma.
What all share (test): NCI-60 one-dose screen, 48 h (100 = growth as untreated, 0 = no growth, -100 = all killed)
Holding throughout (details): 10 µM unless noted

Consider `COc1ccc(OC)c(Nc2nc3nonc3nc2Nc2cccc(Br)c2)c1`, for which the growth with HCT-15 colon is 13.1%; in the test with HT29 colon it was 3.47% (active); in the test on SNB-75 CNS it was 3.07% (active); in the test with SNB-19 CNS it was 14.6%; in the test with U251 CNS it was 3.05% (active); in the test with PC-3 prostate, 1.15% (active). Besides, the growth with SK-MEL-5 melanoma was -47.8% (active); in the test with UACC-62 melanoma it was 18.7%; in the test on LOX IMVI melanoma, 4.56% (active); in the test with SK-MEL-28 melanoma, 30.2%.

With `N#C/C(=C\c1ccc2c(c1)OCO2)n1nnc2ccccc21`, the growth is 9% (active) in the test on HCT-15 colon; 11.5% with HT29 colon; -49.7% (active) with SNB-75 CNS; 19.8% with SNB-19 CNS; 13% with U251 CNS; 12.5% with PC-3 prostate. Further, the growth was 20.4% with SK-MEL-5 melanoma, 20% in the test with UACC-62 melanoma, -11% (active) in the test on LOX IMVI melanoma and 25.8% in the test on SK-MEL-28 melanoma.

As to `CCN(CCO)CC(=O)c1cc(Cl)cc(Cl)c1Cl`, the growth with HCT-15 colon is 101%; with HT29 colon, 81.8%; in the test with SNB-75 CNS, 95.3%; in the test on SNB-19 CNS it was 105%; with U251 CNS, 101%; in the test on PC-3 prostate, 84%. Further, the growth in the test on SK-MEL-5 melanoma is 105%; with UACC-62 melanoma, 98.3%; in the test on LOX IMVI melanoma, 99.6%; with SK-MEL-28 melanoma, 111%.

For the compound `COc1cc(C(=O)Nc2cc(O)c(CC=C(C)C)c(O)c2)cc2c1O[C@]1(C)CC[C@@H](O)C(C)(C)[C@H]1C2`, the growth in the test with HCT-15 colon is 13.3%; with HT29 colon, 1.4% (active); in the test on SNB-75 CNS, 17.9%; in the test with SNB-19 CNS, 53.4%; in the test on U251 CNS it was 16.3%; in the test on PC-3 prostate, 18.2%. The growth in the test with SK-MEL-5 melanoma is -23.5% (active); in the test with UACC-62 melanoma it was 8.82% (active); with LOX IMVI melanoma, -12% (active); in the test with SK-MEL-28 melanoma, 30%.

As to `Cc1cccc(-c2cc(O)c(C(=O)N3CCOCC3)s2)c1`, the growth in the test on HCT-15 colon is 21.4%; with HT29 colon it was 52.2%; in the test on SNB-75 CNS, 33.5%; in the test on SNB-19 CNS, 31.5%; in the test with U251 CNS it was 28.6%; with PC-3 prostate, 60.5%. Further, the growth was 26% with SK-MEL-5 melanoma, 34.5% with UACC-62 melanoma, 33.2% in the test on LOX IMVI melanoma and 56.9% in the test with SK-MEL-28 melanoma.

For `Clc1ccc(-c2nnc(-c3ccco3)o2)cc1`, the growth in the test on HCT-15 colon was 112%; in the test with HT29 colon it was 105%; in the test with SNB-75 CNS, 89.1%; with SNB-19 CNS it was 90.6%; in the test with U251 CNS it was 98.7%; with PC-3 prostate, 96.7%. Moreover, the growth in the test on SK-MEL-5 melanoma is 108%; with UACC-62 melanoma, 93.9%; in the test with LOX IMVI melanoma, 97.8%; in the test with SK-MEL-28 melanoma, 125%.

With `Cc1nc(Nc2ccc(NC(=S)Nc3ccccc3)cc2)nc2nc(SCc3ccccc3)[nH]c(=O)c12`, the growth in the test on HCT-15 colon is 108%; in the test on HT29 colon, 120%; in the test on SNB-75 CNS, 104%; in the test with SNB-19 CNS it was 102%; with U251 CNS, 100%; in the test on PC-3 prostate, 100%. Further, the growth in the test on SK-MEL-5 melanoma was 99.7%; in the test with UACC-62 melanoma, 81.7%; with LOX IMVI melanoma, 101%; with SK-MEL-28 melanoma, 115%.

In the case of `Cc1ccc(S(=O)(=O)Nc2sccc2-c2nc(-c3ccccc3)no2)cc1`, the growth in the test on HCT-15 colon was 97.9%; in the test on HT29 colon, 100%; in the test on SNB-75 CNS it was 84.4%; in the test on SNB-19 CNS, 94.4%; in the test on U251 CNS, 93.9%; in the test on PC-3 prostate, 86.4%. The growth was 98.6% in the test on SK-MEL-5 melanoma, 79.1% in the test with UACC-62 melanoma, 91% with LOX IMVI melanoma and 92.9% in the test with SK-MEL-28 melanoma.

As to `Cc1nc(C)c(-c2nn3c(-c4cccc(F)c4)nnc3s2)s1`, the growth is 101% in the test with HCT-15 colon; 86.6% in the test with HT29 colon; 113% with SNB-75 CNS; 93.6% in the test with SNB-19 CNS; 93.5% in the test with U251 CNS; 89.3% with PC-3 prostate. Besides, the growth with SK-MEL-5 melanoma was 92.8%; with UACC-62 melanoma it was 96%; in the test on LOX IMVI melanoma, 99.9%; in the test on SK-MEL-28 melanoma, 119%.

For the compound `Cc1cc(Cc2cc(C)cc(C(C)(C)C)c2O)c(O)c(C(C)(C)C)c1`, the growth with HCT-15 colon was 21.4%; in the test on HT29 colon it was 25%; in the test on SNB-75 CNS it was 69.3%; in the test on SNB-19 CNS, 48%; in the test with U251 CNS it was 32.5%; with PC-3 prostate, 33.9%. Besides, the growth was 48.3% in the test on SK-MEL-5 melanoma, 47% with UACC-62 melanoma, 47.5% with LOX IMVI melanoma and 80.3% in the test on SK-MEL-28 melanoma.

In the case of `CC(C)N(CCOC(=O)Nc1ccccc1Cl)C(C)C`, the growth was 108% with HCT-15 colon; 97.1% with HT29 colon; 107% in the test with SNB-75 CNS; 98.6% in the test with SNB-19 CNS; 98.8% with U251 CNS; 74% with PC-3 prostate. For the same compound, the growth in the test on SK-MEL-5 melanoma is 97.5%; in the test with UACC-62 melanoma, 96.4%; with LOX IMVI melanoma it was 101%; with SK-MEL-28 melanoma, 110%.

`CN1CCN(c2ccc3nc(/N=C/c4ccc5sc(-c6ccc([N+](=O)[O-])cc6)nc5c4)sc3c2)CC1`: the growth with HCT-15 colon is 102%; in the test with HT29 colon it was 103%; with SNB-75 CNS, 106%; in the test with SNB-19 CNS it was 104%; in the test on U251 CNS, 93.9%; in the test with PC-3 prostate, 104%. The growth in the test on SK-MEL-5 melanoma is 90.6%; in the test on UACC-62 melanoma, 104%; in the test on LOX IMVI melanoma it was 117%; in the test on SK-MEL-28 melanoma, 107%.

On to `Nc1ccc(S(=O)(=O)Nc2ccsc2-c2nc(-c3ccccc3)no2)cc1`, for which the growth in the test on HCT-15 colon was 34.1%; with HT29 colon, 11.8%; with SNB-75 CNS, 54.8%; with SNB-19 CNS, 69.3%; in the test with U251 CNS it was 41.7%; in the test with PC-3 prostate, 53.1%. Further, the growth in the test on SK-MEL-5 melanoma is 65.9%; in the test with UACC-62 melanoma it was 50.7%; with LOX IMVI melanoma it was 68%; with SK-MEL-28 melanoma, 71.2%.
